Abeta yeast res: A-beta toxicity reversal in yeast; actives 0.063% (n = 410,000); yeast expressing A-beta42, growth rescue, OD600, 48 h; response scale: 0% DMSO, 100% iron-clioquinol control; AID 1347071; Potency, µM (top dose mostly 46.1 µM), hits mostly activators; note: nearly all actives have a fitted effect of over 55% in size
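Yeast A-beta toxicity model in growth medium with pinned compounds, 48 h at 30 C; growth read as absorbance at 600 nm. Normalized to FeCl3/clioquinol equimolar mix (positive) and DMSO (negative).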
Mito fusion act: inhibitors of mitochondrial division or activators of mitochondrial fusion | S. cerevisiae fusion-defective mutant growth rescue, CellTiterGlo 48 h | Potency, µM (titrated, usually from 46.1 µM), inactives show at the highest dose growth rescue (activation), actives largely listed as activators | actives 0.23% (n = 320,000) | AID 485298; note: % of control where 0% means no effect; nearly all actives have a fitted effect of over 45% in size
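Growth-rescue viability read-out: after 48 h at the non-permissive 37C in glycerol/ethanol YPEG, yeast mitochondrial fusion mutants are measured by CellTiterGlo luminescence; compounds (23 nl pinned per well) restoring growth score as division inhibitors or fusion activators.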
TDP-43 yeast inh: rescues yeast growth from TDP-43 toxicity; actives 1.8% (n = 410,000); TDP-43 expressing yeast growth rescue, BacTiter-Glo, 24 h; Potency, µM (doses to about 46.1 µM), inactives show at the top dose growth rescue (activation), hits mostly activators; note: % of control where 0% means no effect; nearly all actives have a fitted effect of over 50% in size
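Cell-based yeast growth screen: TDP-43 expression induced in galactose, inoculum OD600=0.02 after raffinose pregrowth to mid-log. Read-out BacTiter-Glo luminescence at 24 hr, 30 deg C; inhibition of toxicity seen as signal increase.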
FUS yeast rescue: rescues growth of FUS-expressing yeast; S. cerevisiae FUS-expressing, growth rescue, OD600, 24 h; Potency, µM (titrated, usually from 76.6 µM), actives largely listed as activators; actives 0.24% (n = 390,000); AID 1347120;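 note: plate controls were DMSO vehicle for no effect and reference control for full effect; nearly all actives have a fitted effect of over 55% in size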
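Restored growth of FUS-toxic S. cerevisiae, read as 600 nm absorbance after 24 h at 30C in galactose medium (starting OD 0.005). Controls CP55940 and DMSO.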
aSyn yeast inh: inhibitors of alpha-synuclein toxicity in yeast; Yeast expressing alpha-synuclein, growth rescue, BacTiter-Glo, 24 h; Potency, µM (doses to about 46.1 µM), for the others: at the top dose growth rescue (activation), usual class: activators; actives 0.14% (n = 370,000); AID 652106; note: % of control where 0% means no effect; nearly all actives have a fitted effect of over 65% in size
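Rescue of yeast growth: cells expressing toxic alpha-synuclein, induced in galactose at OD600 0.02, incubated with compound 24 h at 30 C. ATP luminescence quantified growth; inhibitors of toxicity appear as activators.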
The depositor's hits bear a star; i = inactive; ? = inconclusive; nt = not tested or not shown. The list is not random: actives were taken first. Their share in the collection is about 2.2%. Calls come from the whole dose curve; as a rule, active = well fitted curve in the direction sought with a large enough effect; inconclusive = small, poorly fitted or top-dose-only effect, or another doubt; inactive = no such curve, though single readings can be large; an effect the other way counts as inactive or inconclusive. Potency is the fitted concentration of half-maximal effect.

SMILES	Abeta yeast res	Mito fusion act	TDP-43 yeast inh	FUS yeast rescue	aSyn yeast inh
Oc1oc(-c2ccccc2)nc1/C=N/c1nccs1	i	-1%	6%	nt	-7%
O=C(O)c1ccc(N2N=C(c3ccccc3)CC2c2ccccc2)cc1 (stereo not drawn)	i	-3%	13µM*	i	0%
Cc1ccc(C)c(S(=O)(=O)N2CCN(C(=O)Cc3sc(C)nc3-c3ccc(F)cc3)CC2)c1	i	nt	18%	nt	16µM*
CN1CCc2cc(O)c(O)cc2C(c2ccccc2)C1 (stereo not drawn)	i	?	26%	i	1%
CCc1ccccc1Nc1ncnc2c1nc1n2CCCC1	i	nt	19%	i	nt
CC1CCCN(S(=O)(=O)c2ccc(C(=O)Nc3nnc(-c4ccco4)o3)cc2)C1 (stereo not drawn)	i	2%	27%	i	3%
O=C(Nc1nccs1)c1ccc(COc2ccccc2)o1	i	-1%	11%	i	-6%
Cc1cccc(Cn2cc(CN3CC(N(C)CCCOC(=O)c4cc(C)cc(C)c4)CS3(=O)=O)nn2)c1 (stereo not drawn)	nt	nt	nt	i	nt
O=C(NNc1nc2ccc(F)cc2s1)c1cccc(F)c1	?	2%	13µM*	i	?
C[C@H](NS(=O)(=O)OCC(Cl)(Cl)Cl)C1CC1c1ccccc1 (stereo partly drawn)	i	6%	22µM*	i	-4%
Cc1cc(C(=O)CCl)c(C)n1CCc1ccccc1	i	-13%	10µM*	i	-11%
Cc1ccc(S(=O)(=O)CCC(=O)c2ccc(O)cc2O)cc1	i	-9%	14µM*	i	7%
CCOc1ccc(C(=O)NCCc2sc(-c3ccc(C)cc3)nc2C)cc1	i	nt	?	i	nt
Cc1ccc(CNC(=O)Cn2c(=O)n(-c3ccc(C)cc3)c(=O)c3c2c2cc(C)ccc2n3C)cc1	i	nt	1%	i	nt
COc1ccc(S(=O)(=O)c2cc3cc(C(C)(C)C)cc(O)c3oc2=O)cc1	i	nt	-17%	40µM*	nt
O=C(Nc1ccccc1)c1cc(C2COCCN2C(=O)c2cccs2)on1 (stereo not drawn)	i	nt	1%	i	0%
Cc1cc(C)c(C#N)c(Sc2nnnn2-c2ccccc2)n1	i	5%	8%	i	2%
O=C(CSc1nc2ccccc2c(=O)[nH]1)Nc1ccc([N+](=O)[O-])cc1	i	nt	0%	i	1%
Cc1cc(C)c(-c2csc(NC(=O)C3=COCCO3)n2)c(C)c1	i	28%	?	i	-4%
O=C(c1cc(-c2ccco2)nc2ccccc12)N1CCCC(C(F)(F)F)C1 (stereo not drawn)	i	11%	35µM*	i	-22%
CC1(c2ccc(Cl)cc2)CC(C)(C)N(C(=O)c2cccc(F)c2)c2ccccc21 (stereo not drawn)	i	nt	3%	i	nt
O=C(Nc1ccc2c(c1)OCCO2)C1C(c2ccccc2)=Nc2ccccc2N1C(=O)c1cccnc1 (stereo not drawn)	i	nt	-20%	7.9µM*	-2%
CCOC(=O)N1CCc2c(sc3c2c(=O)n(-c2ccc(F)cc2)c(=O)n3CC(=O)c2ccc(Cl)cc2)C1	i	nt	5%	i	nt
C=C1C=C(C(F)F)n2ncc(C(=O)NCc3ccc(Cl)cc3Cl)c2N1	nt	nt	nt	nt	8%
O=C(Nc1cc(-c2nc3cc(Cl)ccc3o2)ccc1Cl)c1cccc2ccccc12	i	nt	?	i	nt
SMILES	Abeta yeast res	Mito fusion act	TDP-43 yeast inh	FUS yeast rescue	aSyn yeast inh
Cc1cc(C)cc(NC(=O)c2cc(S(=O)(=O)N3CCC(C)CC3)cn2C)c1	i	nt	8%	i	nt
Cc1cccc(CNC(=O)c2ccc3oc(=O)n(Cc4ccccc4)c3c2)c1	i	nt	?	i	nt
Nc1c(Cl)ncnc1N/N=C/c1ccc2ccccc2n1	i	3%	?	i	6.3µM*
CCOC(=O)c1c(C)[nH]c(C)c1S(=O)(=O)NCC(=O)N1CCN(c2ccccc2OC)CC1	i	nt	11%	i	nt
Cc1cccc(NC(=O)C2CCC(CNS(=O)(=O)c3ccc(Br)s3)CC2)c1 (stereo not drawn)	i	nt	17%	i	nt
CCCCn1c(SCC(=O)NCc2ccco2)nc2c(sc3ccccc32)c1=O	i	-2%	0%	10µM*	-9%
Cc1nonc1OC(C)CNc1ccc([N+](=O)[O-])cc1 (stereo not drawn)	i	-9%	20µM*	i	-5%
COC(=O)c1c(NC(=O)c2nc(SCc3ccc(F)cc3)ncc2Cl)sc2c1CCCC2	i	nt	8%	i	nt
Cc1cc(NC(=O)c2ccoc2C)ccc1Br	i	?	11µM*	i	-38%
O=C(NNC(=O)c1ccccn1)c1ccc(OC(F)F)cc1	i	nt	32µM*	i	?
COc1ccccc1NC1=C(Cl)C(=O)N(c2ccccc2)C1=O	i	10%	6.3µM*	nt	-16%
COc1cc(/C=C/c2nc(C#N)c(N3CCCCC3)o2)cc(OC)c1OC	i	nt	-16%	i	nt
CCN(C(=S)Nc1ccc(C(C)=O)cc1)C1CCCCC1	i	-2%	22µM*	i	14%
O=C(O)Cc1ccc(NC(=S)Nc2ccc(Br)cc2Cl)cc1	i	0%	35µM*	i	12%
N#C/C(=C/c1ccc(N2CCCCC2)cc1)c1cccc(F)c1	i	-2%	20%	i	-3%
Cc1ccc(CNc2cc(C(=O)O)ccc2C)s1	i	4%	?	i	19%
CC(C)(C)C(c1nc2ccccc2[nH]1)n1c(-c2cccc(S(C)(=O)=O)c2)nc2ccccc21 (stereo not drawn)	i	nt	8%	i	3%
COc1ccc(/C=C(/C(=O)Nc2ccccc2C(=O)NC(C)C)c2ccccc2)cc1	i	5%	20µM*	i	-13%
Cc1ccc(C)c(NC(=O)c2nc(-c3ccccc3)n(-c3ccccc3)n2)c1	i	?	18µM*	?	-17%
O=c1onc(-c2ccccc2)n1Cc1ccc([N+](=O)[O-])cc1	i	nt	8.9µM*	i	0%
COc1ccc(OC)c(/C=C/C(=O)c2ccc3c(c2)OCCO3)c1	i	-12%	11µM*	i	-11%
C=CC[C@H](CC(=O)N(CCO)Cc1ccccc1)C(=O)N[C@H](COC(=O)[C@@H](CC=C)CC(=O)OC(C)(C)C)Cc1ccccc1	i	nt	-15%	7.9µM*	-2%
CN(C(=O)C1Cc2c(-c3ccccc3Oc3ccccc3)ccnc2O1)c1ccccc1 (stereo not drawn)	i	nt	?	?	0%
CCc1nnc(NC(=O)c2ccc3ccccc3n2)s1	i	13%	32µM*	i	6%
O=C(c1ccco1)N1CC2(CC(c3ccc(Cl)cc3)=NO2)CN1Cc1ccc(Br)cc1 (stereo not drawn)	i	nt	32µM*	i	12%
CC(NC(=O)CCCCCN1C(=O)c2ccccc2C1=O)c1ccc2c(c1)CCCC2 (stereo not drawn)	i	?	27%	i	-10%
CCN(CC)C(=O)C1CCCN(c2ncnc3c2cnn3-c2cccc(C)c2)C1 (stereo not drawn)	i	5%	?	i	15%
COc1cccc(-c2cc3nc(-c4ccccc4)cc(N4CCN(C(=O)c5ccoc5)CC4)n3n2)c1	i	nt	16µM*	?	5%
COc1cc2c(cc1[N+](=O)[O-])-c1ccc([N+](=O)[O-])cc1C2=NO	i	nt	10µM*	i	3%

Assay outcomes deposited in PubChem by National Center for Advancing Translational Sciences (NCATS).
